A short description of assay [1]: optical density shifts of acrAB sulA E. coli – strain DRC41, OD650, 48 h, E. coli filamentation inducer project, primary screen (AID 1152).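 Note: E. coli MC1000 strain DRC41 lacking acrAB efflux pump and sulA.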 As to conditions: higher = more signal, called active from +8 up or from −8 down.
Assay [2] is described as follows: probe aLefty1 binding on compound microarray – biochemical, small-molecule microarray, 635/667 nm fluorescence, primary screen (AID 1153).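 Note: score merges spot fluorescence with signal-to-noise ratio from the scanned slide images.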 The following applies: higher = more signal.
Assay [3] in a line: plasmodial surface anion channel blockers, osmotic lysis – cell-based, P. falciparum Indochina, OD700, 1 h, primary screen (AID 1154). As to conditions: P. falciparum Indochina infected RBC osmotic lysis, higher = more signal, called active from +8 up or from −8 down.
A short description of assay [4]: plasmodial surface anion channel blockers, osmotic lysis – cell-based, P. falciparum Indochina, OD700, 2 h, primary screen (AID 1155).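 Note: lysis reports solute entry through the parasite surface anion channel PSAC.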 As to conditions: P. falciparum Indochina infected erythrocytes, higher = more signal, called active from +8 up or from −8 down.
The nature of assay [5]: changes in parasitized red cell lysis, either direction – P. falciparum Indochina, OD700, 3 h, PSAC antagonist project, primary screen (AID 1156). As to conditions: P. falciparum-infected erythrocytes, osmotic lysis, higher = more signal, called active from +8 up or from −8 down.
A short description of assay [6]: plasmodial surface anion channel blockers, osmotic lysis – cell-based, P. falciparum Indochina, OD700, 18 h, primary screen (AID 1157). The following applies: P. falciparum Indochina infected erythrocytes, osmotic lysis OD700, 18 h; higher = more signal, called active from +8 up or from −8 down.
Assay [7] is described as follows: S6 kinase pathway phospho-S6 level changes – cell-based, A549, cytoblot, luminescence, serum-stimulated, primary screen (AID 1158).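 Note: serum-stimulated A549 lung adenocarcinoma cells; signal is phosphorylated S6 detected by cytoblot immunostaining with HRP secondary.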 The following applies: 5 h, higher = more signal.
The target of assay [8] is NADPH oxidase 2 (Homo sapiens) (UniProt P04839). The assay can be described thus: compounds shifting NOX2 Amplex Red fluorescence – cell-based, HEK293-NOX2, PMA-stimulated, NOX inhibitor project, primary screen (AID 1159). Note: test concentration not given here. As to conditions: 45 min, higher = more signal, called active from +8 up or from −8 down.
Sequence of NADPH oxidase 2 (Homo sapiens) (P04839 whole entry, looked up): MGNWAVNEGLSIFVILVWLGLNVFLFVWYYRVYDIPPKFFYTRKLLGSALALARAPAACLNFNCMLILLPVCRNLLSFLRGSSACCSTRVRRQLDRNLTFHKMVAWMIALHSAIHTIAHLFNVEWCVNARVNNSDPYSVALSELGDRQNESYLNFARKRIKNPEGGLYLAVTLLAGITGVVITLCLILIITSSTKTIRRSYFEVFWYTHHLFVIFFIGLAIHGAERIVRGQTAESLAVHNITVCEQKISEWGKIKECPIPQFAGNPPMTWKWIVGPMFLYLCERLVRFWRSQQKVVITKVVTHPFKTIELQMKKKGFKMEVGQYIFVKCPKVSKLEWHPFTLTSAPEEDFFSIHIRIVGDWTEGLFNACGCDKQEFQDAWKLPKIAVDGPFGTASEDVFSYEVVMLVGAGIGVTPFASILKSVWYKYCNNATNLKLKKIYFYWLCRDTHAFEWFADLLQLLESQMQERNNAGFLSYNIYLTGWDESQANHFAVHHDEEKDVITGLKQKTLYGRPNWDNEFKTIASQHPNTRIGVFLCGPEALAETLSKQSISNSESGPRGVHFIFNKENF
The target in assay [9] is NADPH oxidase 4 (Homo sapiens) (UniProt Q9NPH5). The assay can be described thus: compounds shifting NOX4 Amplex Red fluorescence – cell-based, HEK293-NOX4, tetracycline-induced, NOX inhibitor project, primary screen (AID 1160). As to conditions: HEK293-NOX4, Amplex Red H2O2 fluorescence, 45 min; higher = more signal, called active from +8 up or from −8 down.
Sequence of NADPH oxidase 4 (Homo sapiens) (Q9NPH5 whole entry, looked up): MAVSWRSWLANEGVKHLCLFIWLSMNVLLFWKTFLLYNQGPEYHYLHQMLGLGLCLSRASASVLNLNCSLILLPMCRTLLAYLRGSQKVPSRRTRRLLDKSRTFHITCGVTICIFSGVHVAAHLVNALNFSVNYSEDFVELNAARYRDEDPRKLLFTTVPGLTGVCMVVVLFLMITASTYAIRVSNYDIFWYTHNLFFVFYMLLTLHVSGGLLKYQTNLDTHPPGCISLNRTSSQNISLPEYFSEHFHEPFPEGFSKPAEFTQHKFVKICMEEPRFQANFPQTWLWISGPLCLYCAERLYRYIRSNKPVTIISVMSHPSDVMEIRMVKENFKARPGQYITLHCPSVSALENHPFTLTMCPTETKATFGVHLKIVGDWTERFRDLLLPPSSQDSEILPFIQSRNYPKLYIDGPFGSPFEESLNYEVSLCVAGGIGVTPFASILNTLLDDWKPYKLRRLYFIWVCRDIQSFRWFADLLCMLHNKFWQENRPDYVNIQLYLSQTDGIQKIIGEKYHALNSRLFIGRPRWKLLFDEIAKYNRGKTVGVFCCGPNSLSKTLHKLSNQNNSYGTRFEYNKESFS
In assay [10] the target is NADPH oxidase 5 (Homo sapiens) (UniProt Q96PH1). The assay can be described thus: compounds shifting NOX5 Amplex Red fluorescence – cell-based, HEK293-NOX5, NOX inhibitor project, primary screen (AID 1161). As to conditions: HEK293-NOX5, ionomycin, 45 min, higher = more signal.
Sequence of NADPH oxidase 5 (Homo sapiens) (Q96PH1 whole entry, looked up): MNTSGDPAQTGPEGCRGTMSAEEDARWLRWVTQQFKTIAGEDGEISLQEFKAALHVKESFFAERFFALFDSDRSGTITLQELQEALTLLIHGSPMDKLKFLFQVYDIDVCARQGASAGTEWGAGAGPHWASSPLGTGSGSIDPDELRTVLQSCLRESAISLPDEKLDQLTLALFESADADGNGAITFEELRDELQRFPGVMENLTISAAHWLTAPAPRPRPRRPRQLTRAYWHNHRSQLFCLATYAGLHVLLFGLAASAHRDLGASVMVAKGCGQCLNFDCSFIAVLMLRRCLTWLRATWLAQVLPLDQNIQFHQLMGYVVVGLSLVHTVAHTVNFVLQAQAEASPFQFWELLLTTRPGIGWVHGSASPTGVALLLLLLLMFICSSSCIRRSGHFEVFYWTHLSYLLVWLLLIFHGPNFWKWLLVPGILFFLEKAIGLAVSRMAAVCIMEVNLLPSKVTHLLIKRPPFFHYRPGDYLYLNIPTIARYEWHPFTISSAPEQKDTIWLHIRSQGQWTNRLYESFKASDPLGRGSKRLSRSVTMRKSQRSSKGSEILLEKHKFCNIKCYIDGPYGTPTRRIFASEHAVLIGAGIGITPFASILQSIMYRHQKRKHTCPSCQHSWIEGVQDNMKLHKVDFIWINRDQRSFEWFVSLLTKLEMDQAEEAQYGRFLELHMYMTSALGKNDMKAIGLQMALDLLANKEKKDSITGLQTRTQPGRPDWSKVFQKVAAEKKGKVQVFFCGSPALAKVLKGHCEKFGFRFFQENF
Assay [11] is described as follows: compound effects on lung adenocarcinoma cell viability – A549, calcein-AM fluorescence, 48 h, basal, profiling panel (AID 1162). Note: test concentration not given here. As to conditions: higher = more signal.
Assay [12] in a line: compound effects on differentiated 3T3-L1 adipocyte viability – cell-based, 3T3-L1 adipocytes, calcein-AM fluorescence, 48 h, basal, profiling panel (AID 1163). Note: test concentration not given here. The following applies: 3T3-L1 adipocytes viability, higher = more signal.
Assay [13] in a line: compound effects on hepatocellular carcinoma cell viability – HepG2, calcein-AM fluorescence, 48 h, basal, profiling panel (AID 1164). Note: test concentration not given here. As to conditions: higher = more signal.
A short description of assay [14]: compound effects on multiple myeloma cell viability – MM1S, calcein-AM fluorescence, 48 h, basal, profiling panel (AID 1165). Note: test concentration not given here. As to conditions: higher = more signal.
Assay [15] in a line: calcein-AM signal in unstimulated myeloma cells – cell-based, calcein-AM fluorescence, 48 h, PK04 Diversity Set, profiling panel (AID 1166).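 Note: cells grown under basal conditions without added stimulus; test concentration not given here.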 The following applies: RPMI8226 myeloma viability, higher = more signal.
The nature of assay [16]: JC-1 mitochondrial signal, unstimulated HepG2 cells – cell-based, JC-1 fluorescence, 24 h, 100 nL compound, profiling panel (AID 1167). Note: test concentration not given here. As to conditions: HepG2 mitochondrial potential, higher = more signal.
Assay [17] can be described thus: JC-1 mitochondrial signal, unstimulated adipocytes – cell-based, JC-1 fluorescence, 3T3-L1 adipocytes, 24 h, 100 nL compound, profiling panel (AID 1168). Note: test concentration not given here. As to conditions: JC-1 mitochondrial fluorescence, higher = more signal, called active from +8 up or from −8 down.
A short description of assay [18]: JC-1 mitochondrial signal, unstimulated myeloma cells – cell-based, JC-1 fluorescence, RPMI8226, 24 h, 100 nL compound, profiling panel (AID 1169). Note: test concentration not given here. As to conditions: JC-1 mitochondrial potential fluorescence, higher = more signal.
The nature of assay [19]: JC-1 mitochondrial signal, unstimulated MM1S myeloma – cell-based, JC-1 fluorescence, 24 h, 100 nL compound, profiling panel (AID 1170). Note: test concentration not given here. As to conditions: MM1S mitochondrial potential, higher = more signal.
The nature of assay [20]: resazurin metabolic signal in A549 cells – cell-based, resazurin fluorescence, 24 h, PK04 Diversity Set, profiling panel (AID 1171). Note: test concentration not given here. The following applies: A549 viability, higher = more signal, called active from +8 up or from −8 down.

Activity calls are given as the source filed them.

As for `COC(=O)CC=C[C@H](C)[C@H](CO)NS(=O)(=O)c1ccc(C)cc1`, the z-score in [1] was -1.48 (inactive); in assay [3] it was 0.251 (inactive); in assay [4] it was -0.085 (inactive); in assay [5], -0.206 (inactive); in [6], -0.119 (inactive); in [7] it was -0.497. The z-score was 1.48 (inactive) in [8]; 0.227 (inactive) in assay [9]; -0.484 in assay [10]; -0.595 in assay [11]; 0.41 in [12]; -0.392 in [13]. In addition, the z-score is 0.165 in assay [14]; 0.364 in assay [15]; -0.976 in assay [16]; -0.0535 (inactive) in [17]; -0.49 in assay [18]; 0.604 in assay [19]. For the same compound, the z-score in assay [20] was -0.711 (inactive). Also, the composite z-score in assay [2] is -0.221.

For `O=C1[C@H]2[C@H]3[C@H](O)[C@H](O)CC(=NO[C@@H]4O[C@H](CO)[C@@H](O)[C@H](O)[C@H]4O)[C@@H]3CC[C@H]2C(=O)N1c1ccc(F)cc1F`, the z-score in [1] was 0.178 (inactive); in [3], -0.219 (inactive); in [4], 0.363 (inactive); in assay [5], -0.444 (inactive); in assay [6], 0.205 (inactive); in assay [7], -0.709. Besides, the z-score in [8] was 0.455 (inactive); in [9], 0.199 (inactive); in assay [10], -0.606; in assay [11], -0.234; in [12], 0.269; in [13] it was -0.87. Further, the z-score is 0.506 in [14]; -0.165 in assay [15]; 0.717 in [16]; 0.738 (inactive) in [17]; -0.079 in [18]; 0.256 in assay [19]. Also, the z-score in assay [20] is -0.126 (inactive). In addition, the composite z-score in assay [2] is -0.0145.

For the compound `CCN1C(=O)[C@H]2[C@H]3[C@H](O)[C@H](O)CC(=NOC(C)CN4CCCCc5nc(C)c(C)cc54)[C@@H]3CC[C@H]2C1=O` (stereo not given in full), the z-score in assay [1] was 0.803 (inactive); in [3] it was 0.29 (inactive); in [4] it was 0.15 (inactive); in [5] it was 0.363 (inactive); in assay [6], 0.317 (inactive); in assay [7], -0.518. For the same compound, the z-score was -0.588 (inactive) in assay [8]; -0.245 (inactive) in assay [9]; -0.239 in assay [10]; -0.421 in assay [11]; 0.111 in assay [12]; 0.503 in assay [13]. Besides, the z-score in assay [14] is 0.0768; in assay [15], 0.173; in assay [16], -0.214; in assay [17], -1.21 (inactive); in assay [18], -0.232; in assay [19], -0.0499. The z-score in assay [20] was -0.378 (inactive). The composite z-score in assay [2] was -0.106.

In the case of `CCOC(=O)NN=C1C[C@@H](O)[C@@H](O)[C@@H]2[C@@H]3C(=O)N(C(C)(C)C)C(=O)[C@@H]3CC[C@@H]12`, the z-score in assay [1] was -0.0206 (inactive); in [3], 0.209 (inactive); in assay [4], -0.0313 (inactive); in assay [5], -0.548 (inactive); in [6] it was 0.0353 (inactive); in assay [7], -0.12. Further, the z-score in [8] was 0.5 (inactive); in assay [9], 1.05 (inactive); in assay [10] it was 0.295; in [11], -0.571; in assay [12] it was -0.0947; in assay [13], -0.394. For the same compound, the z-score in assay [14] is 0.0284; in assay [15] it was -0.0464; in assay [16], -0.79; in assay [17], -0.911 (inactive); in assay [18], 0.329; in [19], 0.243. Besides, the z-score in [20] is -0.452 (inactive). In addition, in assay [2], the composite z-score was -0.0601.

Take `O=C1[C@H]2[C@H]3[C@H](O)[C@H](O)CC(=NOCc4ccccc4)[C@H]3CC[C@H]2C(=O)N1c1ccc(F)cc1F`: the z-score in assay [1] is -0.139 (inactive); in assay [3], 9.01 (active); in assay [4] it was 1.42 (inactive); in assay [5] it was 0.155 (inactive); in [6] it was -0.304 (inactive); in [7], -0.392. In addition, the z-score in assay [8] is -4.97 (inactive); in assay [9], 0.187 (inactive); in [10], -0.471; in assay [11], 0.213; in [12] it was 0.118; in [13], -0.196. Moreover, the z-score was 0.772 in [14]; 0.471 in assay [15]; 0.577 in assay [16]; 0.918 (inactive) in assay [17]; 0.305 in [18]; -0.801 in assay [19]. In addition, in assay [20], the z-score is -0.0399 (inactive). In assay [2], the composite z-score was -0.761.

The record behind these values is PubChem BioAssay.
